From PubChem BioAssay (NCATS) come the findings set out here.

Each structure is given as a SMILES string. Records with an inconclusive call do not appear. Active and inactive are the calls of the source. Calls come from the whole dose curve; as a rule, active = well fitted curve in the direction sought with a large enough effect; inconclusive = small, poorly fitted or top-dose-only effect, or another doubt; inactive = no such curve, though single readings can be large; an effect the other way counts as inactive or inconclusive.
% is set by controls: 0 for no effect and ±100 for the full control effect.

Chain of Phospholipid hydroperoxide glutathione peroxidase GPX4 (Homo sapiens) (P36969 whole entry, looked up): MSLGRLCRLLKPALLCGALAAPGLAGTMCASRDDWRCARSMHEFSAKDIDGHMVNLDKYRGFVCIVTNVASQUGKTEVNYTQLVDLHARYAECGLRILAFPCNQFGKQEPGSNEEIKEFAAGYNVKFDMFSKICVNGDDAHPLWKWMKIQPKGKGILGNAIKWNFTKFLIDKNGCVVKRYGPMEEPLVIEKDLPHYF
Chain of Metallo-beta-lactamase type 2 (Klebsiella pneumoniae) (C7C422 whole entry, looked up): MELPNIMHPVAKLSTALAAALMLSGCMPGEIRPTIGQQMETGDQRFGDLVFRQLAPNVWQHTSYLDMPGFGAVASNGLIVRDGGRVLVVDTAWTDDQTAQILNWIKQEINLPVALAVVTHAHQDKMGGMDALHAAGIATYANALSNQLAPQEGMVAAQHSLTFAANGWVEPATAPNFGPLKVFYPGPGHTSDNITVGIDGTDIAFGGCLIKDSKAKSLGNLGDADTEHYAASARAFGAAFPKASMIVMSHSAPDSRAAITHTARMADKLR

In the first assay the target is Metallo-beta-lactamase type 2 (Klebsiella pneumoniae) (UniProt C7C422). Nature of the assay: qHTS to identify inhibitors of the New Delhi Metallo-beta-lactamase (NDM): assay validation screen against the NCATS LOPAC Collection (AID 1794843).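 Note: nitrocefin turnover by NDM-1 measured as 485 nm absorbance at plateau.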 The settings on record: NDM-1 enzyme, nitrocefin hydrolysis, absorbance 485 nm; series mostly up to 38.4 µM; activity change, negative = inhibition: at the top concentration. The gist of the method:
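NDM-1 at 2 nM final in 50 mM HEPES pH 7.0, 1 uM ZnSO4, 0.01% Tween20, preincubated with LOPAC compounds pinned in DMSO; 50 uM nitrocefin (stock) added. Hydrolysis read as absorbance at 485 nm in the plateau phase.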
Background: qHTS replaces the single test concentration by a dilution series.
Regarding `CN1C2CCC1CC(OC(=O)c1c[nH]c3ccccc13)C2` (configuration not stated), the “activity change, negative = inhibition” value was 0.0462% (inactive).
On the same count and under the same terms, next, `Oc1ccc(O)cc1`: 4.94% (inactive); `CC(=O)O[C@H]1C[C@@H]2CC[C@@H]3[C@H](CC[C@@]4(C)[C@H]3C[C@H]([N+]3(C)CCCCC3)[C@@H]4OC(C)=O)[C@@]2(C)C[C@@H]1[N+]1(C)CCCCC1`: -0.528% (inactive); `CCCn1c(=O)[nH]c(=O)c2[nH]cnc21`: -2.43% (inactive).
In the case of `N[C@@H](Cc1cnc[nH]1)C(=O)O`, the “activity change, negative = inhibition” value was -3.45% (inactive).
The same measure, in the same setting: for `O=C(O)c1cc2cc(Cc3cccnc3)ccc2o1` the value was 2.77% (inactive).

The target of another assay is Glutathione peroxidase 1 (Homo sapiens) (UniProt P07203). Put plainly: Primary qHTS Assay for Inhibitors of Recombinant Selenoprotein Glutathione Peroxidase 1 (GPX1) (AID 1845191). Note: nearly all actives have a fitted effect of over 65% in size. Note: potency is the fitted concentration of half-maximal effect. The settings on record: recombinant GPX1, GR-coupled NADPH fluorescence, 15 min; series mostly up to 48.8 µM; activity, negative = inhibition: at the top concentration. The gist of the method: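 GR-coupled assay: compounds preincubated 30 min at room temperature with GPX1, then reaction started with CHP; final 10 nM GPX1, 1 mM GSH, 0.5 mM CHP, 0.5 mM NADPH, 100 nM GR, 0.01% BSA, pH 7.5 Tris buffer. NADPH fluorescence (340/450 nm) read at 0 and 15 min.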
Chain of Glutathione peroxidase 1 (Homo sapiens) (P07203 whole entry, looked up): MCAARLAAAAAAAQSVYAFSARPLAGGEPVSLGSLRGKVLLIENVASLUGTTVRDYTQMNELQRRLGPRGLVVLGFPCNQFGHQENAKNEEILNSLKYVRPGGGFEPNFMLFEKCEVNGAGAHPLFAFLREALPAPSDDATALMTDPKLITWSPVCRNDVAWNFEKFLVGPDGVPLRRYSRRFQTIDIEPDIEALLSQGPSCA
Regarding `OC(CCN1CCCCC1)(c1ccccc1)c1ccccc1`, the “activity, negative = inhibition” value is 1.17% (inactive).
As for `CCC(NC(C)C)C(O)c1ccc(O)c(O)c1` (configuration not stated), the Potency entry was “inactive”.
Regarding `CC(CCc1ccccc1)NCC(O)c1ccc(O)c(C(N)=O)c1` (configuration not stated), the Potency result was “inactive”.
Consider `CC1(C)CCC(NC(=O)[C@@H](N)CCC(=O)O)CC1`, for which the “activity, negative = inhibition” value is -7.8% (inactive).
On to `CNCCC=C1c2ccccc2CCc2ccccc21`, for which the Potency entry was “inactive”.
As for `CN(C)CCOc1ccccc1Cc1ccccc1`, the “activity, negative = inhibition” value is -13.1% (inactive).
For the compound `CCCCCC=CCC=CCCCCCCCC(=O)OCC`, the “activity, negative = inhibition” value was 1.61% (inactive).
In the case of `C=C1C(=C/C=C2\CCC[C@]3(C)[C@@H]([C@H](C)/C=C/[C@@H](O)C4CC4)CC[C@@H]23)C[C@@H](O)C[C@@H]1O`, the Potency result was “inactive”.
With `C=CCc1ccc(O)c(OC)c1`, the “activity, negative = inhibition” value was -7.42% (inactive).
On to `Nc1cc(Cl)c(NC2=NCCN2)c(Cl)c1`, for which the “activity, negative = inhibition” value is -15.1% (inactive).
As to `C1CCc2nnnn2CC1`, the result was inactive.
For the compound `C[C@]12CC[C@@H]3c4ccc(O)cc4CC[C@H]3[C@@H]1CC[C@@H]2O`, the Potency result is “inactive”.
Still for that read-out and setting: for `CC[C@H](C)C(=O)O[C@H]1CCC=C2C=C[C@H](C)[C@H](CC[C@@H]3C[C@@H](O)CC(=O)O3)[C@H]21` the value was “inactive”.
For `Oc1c(I)cc(Cl)c2cccnc12`, the “activity, negative = inhibition” value is -2.9% (inactive).
Turning to `COc1cc(/C=C/C(=O)O[C@H]2CC[C@]34C[C@]35CC[C@]3(C)[C@@H]([C@H](C)CCC=C(C)C)CC[C@@]3(C)[C@@H]5CC[C@H]4C2(C)C)ccc1O`, the “activity, negative = inhibition” value is -24.1% (inactive).
In the case of `CCCC1O[C@@H]2C[C@H]3[C@@H]4CCC5=CC(=O)C=C[C@]5(C)[C@H]4[C@@H](O)C[C@]3(C)[C@]2(C(=O)CO)O1` (some centres not stated), the Potency result is “inactive”.
For the compound `CC(C)COC(=O)c1ccc(N)cc1`, the “activity, negative = inhibition” value was -3.25% (inactive).
As to `Nc1ccc(C(=O)O)cc1`, the outcome was inactive.
In the case of `COc1cc2c(cc1O)CC[C@@H]1[C@@H]2CC[C@]2(C)[C@@H](O)CC[C@@H]12`, the Potency entry is “inactive”.
As to `Cc1ccnc(NS(=O)(=O)c2ccc(N)cc2)n1`, the result was inactive.
In the case of `CC(C)C[C@H]1C(=O)N2CCC[C@H]2[C@]2(O)O[C@](NC(=O)[C@@H]3C=C4c5cccc6[nH]c(Br)c(c56)C[C@H]4N(C)C3)(C(C)C)C(=O)N12`, the Potency result is “inactive”.
Regarding `CCN1CCCC1=O`, the “activity, negative = inhibition” value was -9.36% (inactive).
Consider `O=c1[nH]c(=O)n([C@H]2C[C@H](O)[C@@H](CO)O2)cc1C(F)(F)F`, for which the Potency entry was “inactive”.
As for `CN1C2CCC1CC(OC(=O)c1c[nH]c3ccccc13)C2` (configuration not stated), the result was inactive.
Take `CC(=O)O[C@H]1C[C@@H]2CC[C@@H]3[C@H](CC[C@@]4(C)[C@H]3C[C@H]([N+]3(C)CCCCC3)[C@@H]4OC(C)=O)[C@@]2(C)C[C@@H]1[N+]1(C)CCCCC1`: the “activity, negative = inhibition” value was -21.7% (inactive).
For `NC(=O)c1cc[n+](CC2=C(C(=O)[O-])N3C(=O)[C@@H](NC(=O)Cc4cccs4)[C@H]3SC2)cc1`, the Potency is 10.1 µM (active).
For `CCCn1c(=O)[nH]c(=O)c2[nH]cnc21`, the result was inactive.
For the compound `N[C@@H](Cc1cnc[nH]1)C(=O)O`, the “activity, negative = inhibition” value was -9.89% (inactive).
Turning to `O=C(O)c1cc2cc(Cc3cccnc3)ccc2o1`, the “activity, negative = inhibition” value is -3.37% (inactive).

Another assay concerns the target Phospholipid hydroperoxide glutathione peroxidase GPX4 (Homo sapiens) (UniProt P36969). Nature of the assay: Primary qHTS Assay for Inhibitors of Recombinant Selenoprotein Glutathione Peroxidase 4 (GPX4) (AID 1845192). Note: nearly all actives have a fitted effect of over 65% in size. As to conditions: recombinant GPX4, GR-coupled NADPH fluorescence, 15 min; series mostly up to 50 µM; activity change, negative = inhibition: at the top concentration. The gist of the method: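 GR-coupled assay: recombinant GPX4 preincubated 30 min with compound at room temperature; final 200 nM GPX4, 1 mM GSH, 0.5 mM cumene hydroperoxide, 0.5 mM NADPH, 100 nM GR, 0.01% BSA, pH 7.5 Tris. NADPH fluorescence (340/450 nm) read at 0 and 15 min.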
`O=c1ccc2ccccc2o1`: the “activity change, negative = inhibition” value is -0.216% (inactive).
Consider `CCC(NC(C)C)C(O)c1ccc(O)c(O)c1` (configuration not stated), for which the Potency result is “inactive”.
On to `O=C1CCC(c2ccc(-n3ccnc3)cc2)=NN1`, for which the result was inactive.
As to `CC(CCc1ccccc1)NCC(O)c1ccc(O)c(C(N)=O)c1` (configuration not stated), the Potency result is “inactive”.
For the compound `CC1(C)CCC(NC(=O)[C@@H](N)CCC(=O)O)CC1`, the “activity change, negative = inhibition” value was -0.563% (inactive).
With `CNCCC=C1c2ccccc2CCc2ccccc21`, the Potency entry was “inactive”.
Regarding `C/C=C/c1ccc(OC)cc1`, the result was inactive.
For the compound `Nc1cc(Cl)c(NC2=NCCN2)c(Cl)c1`, the “activity change, negative = inhibition” value is -21.9% (inactive).
Same read-out and setting: next, `C1CCc2nnnn2CC1`: 4.1% (inactive).
For `CNCCC(Oc1ccccc1C)c1ccccc1` (configuration not stated), the “activity change, negative = inhibition” value is -8.9% (inactive).
For `C[C@]12CC[C@@H]3c4ccc(O)cc4CC[C@H]3[C@@H]1CC[C@@H]2O`, the Potency result was “inactive”.
For `CC[C@H](C)C(=O)O[C@H]1CCC=C2C=C[C@H](C)[C@H](CC[C@@H]3C[C@@H](O)CC(=O)O3)[C@H]21`, the Potency result was “inactive”.
In the case of `C[N+]1(CCCCC[N+]2(C)CCCC2)CCCC1`, the Potency result was “inactive”.
Regarding `Nc1ccc(C(=O)O)cc1`, the result was inactive.
For `COc1cc2c(cc1O)CC[C@@H]1[C@@H]2CC[C@]2(C)[C@@H](O)CC[C@@H]12`, the Potency entry was “inactive”.
On the same count and under the same terms, next, `CC(C)C[C@H]1C(=O)N2CCC[C@H]2[C@]2(O)O[C@](NC(=O)[C@@H]3C=C4c5cccc6[nH]c(Br)c(c56)C[C@H]4N(C)C3)(C(C)C)C(=O)N12`: “inactive”.
With `CN1C2CCC1CC(OC(=O)c1c[nH]c3ccccc13)C2` (configuration not stated), the “activity change, negative = inhibition” value is 1.22% (inactive).
Turning to `Oc1ccc(O)cc1`, the Potency entry was “inactive”.
Consider `CC(=O)O[C@H]1C[C@@H]2CC[C@@H]3[C@H](CC[C@@]4(C)[C@H]3C[C@H]([N+]3(C)CCCCC3)[C@@H]4OC(C)=O)[C@@]2(C)C[C@@H]1[N+]1(C)CCCCC1`, for which the “activity change, negative = inhibition” value was -10.7% (inactive).
On to `CCCn1c(=O)[nH]c(=O)c2[nH]cnc21`, for which the outcome was inactive.
As to `N[C@@H](Cc1cnc[nH]1)C(=O)O`, the “activity change, negative = inhibition” value is -5.42% (inactive).
For `O=C(O)c1cc2cc(Cc3cccnc3)ccc2o1`, the “activity change, negative = inhibition” value was 2.81% (inactive).
